The text below walks through data of the supplement of paper PMC4466140.

The first assay concerns the target SpBzz1-D2. Kind of assay: SPOT peptide array binding signal intensity (averaged, normalized) (arbitrary units (background-subtracted, floor 0; scale differs between SH3 domains)); higher = stronger binding of the SH3 domain to the peptide. Put shortly:
(§1)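 SH3 domains from four yeast species were expressed as GST fusions in E. coli BL21(DE3) and purified on glutathione Sepharose. Each was incubated at 10 μg/ml overnight at 4°C in TBS-based blocking buffer on cellulose membranes bearing synthetic 15-mer peptides, in which serines replaced cysteines. Bound protein was detected with anti-GST antibody, an HRP anti-mouse secondary and luminol, then imaged and quantified with Genespotter. The binding signal is the normalized, background-subtracted spot intensity averaged over replicates, in arbitrary units that are not the same from one domain to another.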
For APPLPPTAPPPPSLP, the “SPOT peptide array binding signal intensity” value was ≤ 0.

A further assay has as its target SpCyk3. The assay is described as above. In outline:
as §1
In the case of APPLPPTAPPPPSLP, the “SPOT peptide array binding signal intensity” value came out at 1.

The target of a further assay is SpHof1. The description is as above. Put shortly: as §1
Consider APPLPPTAPPPPSLP, for which the “SPOT peptide array binding signal intensity” value was ≤ 0.

The target of a further assay is SpHof1-2. The description is as above. In outline:
as §1
Regarding APPLPPTAPPPPSLP, the “SPOT peptide array binding signal intensity” value stood at 4.

In the next assay the target is SpHof1-3. The description is as above. In outline: as §1
On to APPLPPTAPPPPSLP, for which the “SPOT peptide array binding signal intensity” value was 0.5.

The next assay has as its target SpHse1. Described as above. Put shortly:
as §1
In the case of APPLPPTAPPPPSLP, the “SPOT peptide array binding signal intensity” value is 10.5.

The next assay concerns the target SpLsb1. The assay is described as above. In outline:
as §1
For the molecule APPLPPTAPPPPSLP, the “SPOT peptide array binding signal intensity” value was ≤ 0.

The target in the next assay is SpLsb4. The assay is described as above. Put shortly: as §1
On to APPLPPTAPPPPSLP, for which the “SPOT peptide array binding signal intensity” value is ≤ 0.

A further assay deals with SpMyo1. Described as above. Put shortly:
as §1
Regarding APPLPPTAPPPPSLP, the “SPOT peptide array binding signal intensity” value came out at 2050.

A further assay has as its target SpNbp2. The description is as above. Put shortly:
as §1
Turning to APPLPPTAPPPPSLP, the “SPOT peptide array binding signal intensity” value was found to be 6.5.

The next assay concerns the target SpPex13. Described as above. In outline:
as §1
On to APPLPPTAPPPPSLP, for which the “SPOT peptide array binding signal intensity” value was ≤ 0.

The target of a further assay is SpRvs167. Described as above. In outline: as §1
Consider APPLPPTAPPPPSLP, for which the “SPOT peptide array binding signal intensity” value came out at 24.3.

The next assay has as its target SpSla1-D1-D2. The description is as above. In outline:
as §1
Consider APPLPPTAPPPPSLP, for which the “SPOT peptide array binding signal intensity” value is ≤ 0.

A further assay deals with SpSla1-D3. The assay is described as above. Put shortly:
as §1
For APPLPPTAPPPPSLP, the “SPOT peptide array binding signal intensity” value is ≤ 0.

The target of the next assay is AgAbp1. The description is as above. In outline: as §1
SPLGAPPPPPHKDHL: the “SPOT peptide array binding signal intensity” value was ≤ 0.

In another assay the target is AgBbc1. Described as above. In outline:
as §1
SPLGAPPPPPHKDHL: the “SPOT peptide array binding signal intensity” value is ≤ 0.

A further assay addresses AgBem1-D1. The description is as above. In outline: as §1
For the molecule SPLGAPPPPPHKDHL, the “SPOT peptide array binding signal intensity” value is ≤ 0.

A further assay deals with AgBzz1-D1. Described as above. In outline: as §1
Take SPLGAPPPPPHKDHL: the “SPOT peptide array binding signal intensity” value was ≤ 0.

Another assay has as its target AgBzz1-D2. Described as above. Put shortly: as §1
With SPLGAPPPPPHKDHL, the “SPOT peptide array binding signal intensity” value worked out at 3.

A further assay deals with AgCyk3. The assay is described as above. In outline: as §1
As for SPLGAPPPPPHKDHL, the “SPOT peptide array binding signal intensity” value was determined as 1.

For the next assay, the target named is AgFus1. Described as above. Put shortly:
as §1
In the case of SPLGAPPPPPHKDHL, the “SPOT peptide array binding signal intensity” value is ≤ 0.

Another assay concerns the target AgHof1. The description is as above. Put shortly: as §1
In the case of SPLGAPPPPPHKDHL, the “SPOT peptide array binding signal intensity” value is ≤ 0.

For a further assay, the target named is AgHse1. The assay is described as above. In outline:
as §1
SPLGAPPPPPHKDHL: the “SPOT peptide array binding signal intensity” value is ≤ 0.

The target in a further assay is AgLsb1. Described as above. Put shortly:
as §1
Consider SPLGAPPPPPHKDHL, for which the “SPOT peptide array binding signal intensity” value is ≤ 0.

Another assay addresses AgLsb4. Described as above. In outline: as §1
With SPLGAPPPPPHKDHL, the “SPOT peptide array binding signal intensity” value was ≤ 0.

For the next assay, the target named is AgMyo5. Described as above. In outline:
as §1
For SPLGAPPPPPHKDHL, the “SPOT peptide array binding signal intensity” value turned out to be 546.

In another assay the target is AgNbp2. The assay is described as above. In outline:
as §1
Consider SPLGAPPPPPHKDHL, for which the “SPOT peptide array binding signal intensity” value was ≤ 0.

The target in the next assay is AgRvs167. The description is as above. Put shortly: as §1
As for SPLGAPPPPPHKDHL, the “SPOT peptide array binding signal intensity” value is 2.83.

In another assay the target is AgSho1. Described as above. In outline: as §1
As to SPLGAPPPPPHKDHL, the “SPOT peptide array binding signal intensity” value is ≤ 0.

A further assay addresses AgSla1-D1-D2. The description is as above. In outline:
as §1
On to SPLGAPPPPPHKDHL, for which the “SPOT peptide array binding signal intensity” value turned out to be 6.

The next assay concerns the target AgSla1-D3. Described as above. Put shortly:
as §1
As for SPLGAPPPPPHKDHL, the “SPOT peptide array binding signal intensity” value was ≤ 0.

For the next assay, the target named is CaAbp1-D1. The description is as above. In outline:
as §1
As to SPLGAPPPPPHKDHL, the “SPOT peptide array binding signal intensity” value is ≤ 0.

A further assay addresses CaAbp1-D2. Described as above. In outline: as §1
For SPLGAPPPPPHKDHL, the “SPOT peptide array binding signal intensity” value was ≤ 0.

In the next assay the target is CaBbc1. Described as above. In outline: as §1
For SPLGAPPPPPHKDHL, the “SPOT peptide array binding signal intensity” value is ≤ 0.

The next assay deals with CaBem1-D1. Described as above. Put shortly: as §1
As to SPLGAPPPPPHKDHL, the “SPOT peptide array binding signal intensity” value is ≤ 0.

Another assay has as its target CaBzz1-D1. Described as above. Put shortly:
as §1
With SPLGAPPPPPHKDHL, the “SPOT peptide array binding signal intensity” value stood at 8.5.

In another assay the target is CaBzz1-D2. Described as above. Put shortly:
as §1
Consider SPLGAPPPPPHKDHL, for which the “SPOT peptide array binding signal intensity” value was ≤ 0.

The next assay concerns the target CaCyk3. The assay is described as above. In outline:
as §1
Turning to SPLGAPPPPPHKDHL, the “SPOT peptide array binding signal intensity” value was ≤ 0.

The target of another assay is CaFus1. Described as above. Put shortly:
as §1
For the molecule SPLGAPPPPPHKDHL, the “SPOT peptide array binding signal intensity” value is ≤ 0.

In the next assay the target is CaHof1. The assay is described as above. In outline: as §1
In the case of SPLGAPPPPPHKDHL, the “SPOT peptide array binding signal intensity” value is ≤ 0.

The target of a further assay is CaHse1. The description is as above. In outline: as §1
Regarding SPLGAPPPPPHKDHL, the “SPOT peptide array binding signal intensity” value was 1.

The next assay addresses CaLsb1. The description is as above. In outline:
as §1
As to SPLGAPPPPPHKDHL, the “SPOT peptide array binding signal intensity” value is ≤ 0.

A further assay deals with CaLsb4. Described as above. In outline:
as §1
With SPLGAPPPPPHKDHL, the “SPOT peptide array binding signal intensity” value is ≤ 0.

The target in the next assay is CaMyo5. The assay is described as above. Put shortly: as §1
On to SPLGAPPPPPHKDHL, for which the “SPOT peptide array binding signal intensity” value was 13.5.
